Reference: PubChem BioAssay (NCATS)
Results filed as inconclusive are left out. The source made the active and inactive calls. Calls come from the whole dose curve; as a rule, active = well fitted inhibition curve with a large enough effect; inconclusive = small, poorly fitted or top-dose-only effect; inactive = flat fitted curve, though single readings scatter.
% is set by controls: 0 for no effect and ±100 for the full control effect; potency is the fitted concentration of half-maximal effect.

Each molecule was assayed on CRL-7250 (assay: Cytotoxic Profiling of Annotated Libraries Using Quantitative High-Throughput Screening (AID 1296008; note: nearly all actives have a fitted effect of over 60% in size)). Settings: Five cell lines viability, CellTiter-Glo ATP luminescence, 48-72 h; max response: active compounds read low.
How it was run: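 Cells exposed to compounds for 48 or 72 hr at 37 degrees Celsius. Viability read as ATP-coupled luminescence with CellTiter-Glo after 10 min at room temperature.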
In the case of `O=C(O)c1c(O)c(-c2ccccc2)nc2ccccc12`, the outcome is reported as “inactive”. `C[C@H](C(=O)NC1CCCC1)N(C(=O)Cn1nnc(-c2ccc3c(c2)OCO3)n1)C1CCCCC1` was tested, and the outcome was “inactive”. For `CC(=O)O[C@H]1CC(C)(C)CC2[C@@]13[C@H](O)C[C@]1(C)[C@@]2(CCC2[C@@]4(C)CC[C@H](O[C@@H]5OC[C@H](O[C@@H]6O[C@H](CO)[C@@H](O)[C@H](O)[C@H]6O[C@@H]6OC[C@@H](O)[C@H](O)[C@H]6O)[C@H](O)[C@H]5O[C@@H]5O[C@H](CO)[C@@H](O)[C@H](O)[C@H]5O)C(C)(C)C4CC[C@]21C)O[C@@H]3O` (stereo not given in full), the Potency was 2.46 µM (active). For `C=C1C[C@]23C[C@H]1CC[C@H]2C1=C[C@H]2OC(=O)[C@@](C)([C@H]1[C@@H]3C(=O)O)[C@H]2O`, the max response was 2.1% (inactive). In the case of `OC[C@H]1O[C@@H](O[C@H]2[C@H](OCc3ccccc3)O[C@H](CO[C@@H]3OC[C@@H](O)[C@H](O)[C@H]3O)[C@@H](O)[C@@H]2O)[C@H](O)[C@@H](O)[C@@H]1O`, the max response is reported as -6.77% (inactive). For `CC1(c2nc3c(C(N)=O)cccc3[nH]2)CCCN1` (stereo not given), the max response was -7.72% (inactive). With `COC(=O)c1ccc(OC(CO)C(O)c2ccc(O)c(OC)c2)c(OC)c1` (stereo not given) the max response was 0.832% (inactive). For `C=CC(=O)Nc1cc(Nc2nccc(-c3c[nH]c4ccccc34)n2)c(OC)cc1N(C)CCN(C)C`, the Potency was 18.4 µM (active). With `CC(C)=CCC/C(C)=C/CC/C(C)=C/COC1OC(COC2OCC(OC3OCC(O)C(O)C3O)C(O)C2O)C(O)C(OC2OC(C)C(OC3OC(C)C(OC4OCC(OC5OC(C)C(O)C(O)C5O)C(O)C4O)C(O)C3O)C(O)C2O)C1O` (stereo not given) the max response was 1.98% (inactive). In the case of `CC(C)=CCC[C@](C)(O[C@@H]1O[C@H](CO)[C@@H](O)[C@H](O)[C@H]1O)[C@H]1CC[C@]2(C)[C@@H]1[C@H](O)CC1[C@@]3(C)CC[C@H](O)C(C)(C)C3[C@@H](O[C@@H]3O[C@H](CO)[C@@H](O)[C@H](O)[C@H]3O[C@@H]3OC[C@@H](O)[C@H](O)[C@H]3O)C[C@]12C` (stereo not given in full), the max response is reported as -28% (inactive). In the case of `C=CC(C)(C)C12C=C(OC)C(=O)N3C(C(C)C)C(=O)NC31N(OC)c1ccccc12` (stereo not given), the max response is reported as 1.83% (inactive). With `CC1=C(C)C(=O)OC(C(C)C2CCC3C4C5OC5C5(O)CC(OC6OC(CO)C(OC7OC(C)C(O)C(O)C7O)C(O)C6O)CC(O)C5(C)C4CCC23C)C1` (stereo not given) the outcome was “inactive”. For `O=C(NCC(O)CO)c1ccncc1Nc1ccc(I)cc1F` (stereo not given), the Potency was 6.51 µM (active). For `COc1cc(OC)cc(C(=O)Nc2ccc(Cl)c(-c3nc4ccc(N(C)C)cc4[nH]3)c2)c1`, the outcome was “inactive”. For `C=C1[C@H](OC(C)=O)[C@H]2[C@@H](OC(C)=O)[C@](C)(OC(C)=O)C[C@]2(OC(C)=O)C(=O)[C@H](C)/C=C/C(C)(C)C(=O)[C@H](OC(=O)C(C)C)[C@H]1OC(C)=O`, the max response was 0.468% (inactive). For `OC/C=C/c1ccc(O[C@@H]2O[C@H](CO)[C@@H](O)[C@H](O)[C@H]2O)cc1`, the max response was -14.7% (inactive). For `COc1cc(C(=O)OC[C@@]2(O)CO[C@@H](O[C@H]3[C@H](Oc4ccc(C(=O)O)cc4OC)O[C@H](CO)[C@@H](O)[C@@H]3O)[C@@H]2O)ccc1O`, the max response was -0.15% (inactive). `C[C@H](NC(c1cccc2[nH]c(=O)c(=O)[nH]c12)P(=O)(O)O)c1ccc(Br)cc1` (stereo not given in full) was tested, and the max response was -1.1% (inactive). With `COc1ccc(CNC(=O)c2cc(-c3cncc(C)c3)ncc2-c2nccs2)nc1OC` the outcome was “inactive”. With `Cc1cccc(Oc2cnc(=O)[nH]c2)c1` the outcome was “inactive”. For `C[C@@H]1C[C@@H]([C@@H](O)C(C)(C)O)O[C@H]2C[C@@]3(C)C(=C12)C[C@H](O)[C@H]1[C@@]2(C)CCC(=O)C(C)(C)C2CC[C@@]13C` (stereo not given in full), the max response was 0.566% (inactive). For `CC1COC(Nc2ccc3ncnc(Nc4ccc(OCc5nccs5)c(Cl)c4)c3c2)=N1` (stereo not given), the Potency was 9.2 µM (active). With `Cc1nc2ccc(Oc3ccc(F)cc3)cc2c(=O)n1C[C@H]1CCCN(C(C)C)C1` the max response was -2.55% (inactive). In the case of `O=C(OC[C@@]1(O)CO[C@@H](O[C@H]2[C@H](Oc3ccc(O)cc3)O[C@H](CO)[C@@H](O)[C@@H]2O)[C@@H]1O)c1ccc(O)cc1`, the outcome is reported as “inactive”. With `O=C(O[C@H]1[C@@H]2C[C@@H]3OC[C@](O)([C@@H]1Cl)[C@H]2C(O[C@@H]1O[C@H](CO)[C@@H](O)[C@H](O)[C@H]1O)O3)c1ccc(O)c(O)c1` (stereo not given in full) the max response was -7.93% (inactive).
